# PMC5540273 (PLoS ONE, 2017)
# Experiments:
# [1] = tested on: HIPK3
# [2] = tested on: HUNK
# [3] = tested on: T1, IKK-alpha
# T1 construct: gene CHUK
# [4] = tested on: T2, IKK-beta
# T2 construct: gene IKBKB
# [5] = tested on: INSR
# [6] = tested on: JAK1(JH1domain-catalytic)
# 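Further: kd values determined as follow-up on hits from a single-replicate KINOMEscan panel screen.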
smiles,measurement,setting,value
Cc1nnc(-c2ccc3occ(-c4ccc(S(C)=O)cc4)c3c2)[nH]1 (centres unmarked),Kd,[1],0.34 µM
Cc1c(O)cccc1Nc1ccnc2ccc(C(F)(F)F)cc12.Cl [GW466413],Kd,[2],> 10 µM
O=C1NC(=O)C(N2CCc3ccccc32)=C1c1ccccc1Cl [SB-373598],Kd,[3],> 10 µM
O=S(=O)(c1ccc(-c2ccnc3[nH]ccc23)cc1)N1CCCC1 [GSK846226],Kd,[4],0.27 µM
CC(C)(C)c1ccc(C(=O)Nc2cn3cc(Cl)ccc3n2)cc1,Kd,[4],> 10 µM
COc1cc2ncnc(Nc3ccc4nc(-c5ccccc5)[nH]c4c3)c2cc1OC.Cl [GW282450],Kd,[5],> 10 µM
Cc1cc(N2Cc3ccccc3C2)nc(Nc2ccc(S(=O)(=O)N3CCOCC3)cc2)n1.Cl [GSK1669917],Kd,[5],> 10 µM
Cc1c(Cn2ccn3c(=O)cc(N4CCOCC4)nc23)cccc1C(F)(F)F [GSK2289044],Kd,[6],> 10 µM
